In PubChem BioAssay AID803 (The Scripps Research Institute Molecular Screening Center, 2007):
Screen size: about 140,000 compounds; about 680 (0.49%) were called active. The sample as a whole holds a higher share of actives than the screen did. Values without a mark were called inactive. No stated cut-off is given here; in the data, active means activation above about 5% (passing the limit was not always enough); inactive means the rest.

What follows are compounds tested against Galanin receptor type 2 (Homo sapiens) (UniProt O43603) (assay: human galanin receptor 2 activators – cell-based, primary screen (AID 803;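 further: 0% = vehicle buffer wells and 100% = reference agonist at full effect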)). Conditions: GALR2-expressing cells, agonist activation read-out; at 5.6 µM; active compounds read high.
Chain of Galanin receptor type 2 (Homo sapiens) (O43603 whole entry, looked up): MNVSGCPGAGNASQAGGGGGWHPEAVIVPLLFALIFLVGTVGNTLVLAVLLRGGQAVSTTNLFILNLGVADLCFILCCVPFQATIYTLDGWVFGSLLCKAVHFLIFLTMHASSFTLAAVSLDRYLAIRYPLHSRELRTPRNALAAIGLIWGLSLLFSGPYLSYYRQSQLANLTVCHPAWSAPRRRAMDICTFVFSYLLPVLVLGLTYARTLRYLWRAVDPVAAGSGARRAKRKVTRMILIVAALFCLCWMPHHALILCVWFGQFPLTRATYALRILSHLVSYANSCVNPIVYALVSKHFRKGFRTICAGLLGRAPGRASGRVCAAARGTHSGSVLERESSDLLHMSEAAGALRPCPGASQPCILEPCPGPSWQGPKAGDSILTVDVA

Q: Cc1cccn2c(=O)c3cc(C#N)c(=NC(=O)c4cccnc4)n(CC4CCCO4)c3nc12 (centres undefined) was tested. Which activation did it give?
A: 7.52% (active)

Q: For CCc1nnc(NC(=O)C2CC(=O)N(c3ccc4c(c3)OCCO4)C2)s1 (centres undefined), which activation is on record?
A: 0.1%

Q: Which activation does the source give for N=C(N)SCc1cccc2ccccc12 here?
A: -1.3%

Q: For CCN(C(=O)CSc1ncn[nH]1)c1cccc2ccccc12, which activation is on record?
A: 144% (active)

Q: For Cc1ccc2nc(NC(=O)C3CCN(S(=O)(=O)c4ccc5c(c4)oc(=O)n5C)CC3)sc2c1, which activation is on record?
A: -1.18%

Q: Which activation does the source give for O=C(Nc1cccc2ncccc12)c1ccc(-c2ccc(Cl)cc2Cl)o1 here?
A: -3.29%

Q: Which activation does the source give for Cc1ccc(Cc2c(C)nc3nc(SCC(=O)NCCN4CCOCC4)nn3c2C)cc1 here?
A: 24.8% (active)

Q: With CN(C)CCCn1c(N)c(C#N)c2nc(C#N)c(C#N)nc21 as the compound, how does the activation read?
A: 5.27%

Q: How did the activation turn out when CCOc1ccccc1NC(=O)CCc1ccc(C)o1 was run?
A: -0.84%

Q: Which activation does the source give for CCOc1ccc(Br)cc1S(=O)(=O)Nc1ccc(C(=O)OC(C)C(=O)N(C)c2ccccc2)cc1 (centres undefined) here?
A: -0.52%

Q: How did the activation turn out when COc1ccc(C(=O)Nc2ncc3c(n2)-c2ccccc2CC3)cc1 was run?
A: -1.58%

Q: Which activation does the source give for Cc1cc(O)ccc1NC1=CC(=O)CC(C)(C)C1 here?
A: -0.24%

Q: CC(=O)Nc1ccc(/C(C)=N/NC(=O)CN(c2ccccc2Br)S(C)(=O)=O)cc1 was tested. Which activation did it give?
A: -0.42%

Q: Which activation does the source give for Cc1cc2c(C)nc(N/N=C/c3ccccc3)nc2o1 here?
A: 0.45%

Q: With COC(=O)C1=CN(C)C=C(C(=O)OC)C1c1ccc(Cl)cc1Cl as the compound, how does the activation read?
A: 7.44% (active)

Q: COCCNC(=S)N/N=C/c1c(C)[nH]c2ccccc12 was tested. Which activation did it give?
A: -0.61%

Q: With O=C1N/C(=C/c2cccn2-c2ccccc2)C(=O)N1c1cccc(Cl)c1 as the compound, how does the activation read?
A: 6.96% (active)

Q: c1ccc2c(c1)CSc1sccc1C2=C1CCNCC1 was tested. Which activation did it give?
A: -2.25%

Q: Which activation does the source give for CC1Cc2ccccc2N1C(=O)CSc1nnc(-c2ccc(S(=O)(=O)N3CCCC3)cc2)n1C (centres undefined) here?
A: -1.17%

Q: For CC(C)NC(=O)C(=O)NCCCOC(C)C, which activation is on record?
A: -1.05%

Q: Which activation does the source give for COc1ccc(C2CC(c3ccccc3)=NN2C(=O)CSc2nccc(=O)[nH]2)cc1 (centres undefined) here?
A: 0.01%

Q: O=C(NCCc1ccccc1)/C(=C\c1ccc([N+](=O)[O-])cc1)NC(=O)c1ccccc1 was tested. Which activation did it give?
A: -1.62%

Q: How did the activation turn out when CCN(CC)c1nc(-c2ccccc2)cc(C(F)(F)F)c1C#N was run?
A: 14.6% (active)

Q: With CC(=O)NC(Cc1ccccc1)C(=O)NC1CCN(c2ncccc2[N+](=O)[O-])CC1 (centres undefined) as the compound, how does the activation read?
A: -0.16%

Q: Which activation does the source give for CC(=O)N(Cc1cccs1)C1CCOC(C)(C)C1 (centres undefined) here?
A: 36.2% (active)

Q: How did the activation turn out when CCOC(=O)Cn1c(SC)nc2sc3c(c2c1=O)CC(C)(C)OC3 was run?
A: -1.18%

Q: Cc1cccn2c(=O)c3cc(C(=O)N4COCC4(C)C)n(C)c3nc12 was tested. Which activation did it give?
A: 0.31%

Q: Which activation does the source give for CSc1nc(C)cc(SC(C(C)=O)C(=O)Nc2ccccc2)n1 (centres undefined) here?
A: -0.36%

Q: For CCN(CC)c1ccc(S(=O)(=O)N2CCOCC2)cc1NC(=O)CSc1cccc[n+]1[O-], which activation is on record?
A: -0.35%

Q: With N#Cc1c(N)n(CCOC(=O)c2ccc(Cl)cc2)c2nc3ccccc3nc12 as the compound, how does the activation read?
A: 7.76% (active)

Q: How did the activation turn out when CCc1cc(C(=O)OC)c(NC(=O)CC2Sc3ccc(C(F)(F)F)cc3NC2=O)s1 (centres undefined) was run?
A: 1.46%

Q: Which activation does the source give for COc1ccc(C(=O)OCC(=O)NC(=O)CCSc2ccccc2)cc1 here?
A: -1.93%

Q: For CCOC(=O)Cc1csc(NC(=O)Nc2ccccc2)n1, which activation is on record?
A: -2.31%

Q: With Cc1ccc(C(=O)NC(=S)NCCN2CCOCC2)cc1 as the compound, how does the activation read?
A: -1.71%

Q: With O=C(CN1C2=NCCN2c2ccccc21)c1cccs1 as the compound, how does the activation read?
A: 0.13%

Q: Which activation does the source give for CCC1C(=O)c2ccccc2N(C)C1=O (centres undefined) here?
A: -2.42%

Q: For O=C(COC(=O)CCCNC(=O)c1ccc(Cl)cc1)Nc1cc(Cl)ccc1Cl, which activation is on record?
A: -0.66%

Q: Which activation does the source give for CN(C(=O)CSc1nnc(-c2n[nH]c3ccccc23)o1)c1ccccc1 here?
A: 0.05%

Q: Which activation does the source give for Cc1cc[n+](-c2[nH]c(=O)sc2/C=N/NC(=O)c2ccccc2[O-])cc1C here?
A: 1.06%

Q: With Cn1ncc2c(NNC(=O)Cc3cccc4ccccc34)ncnc21 as the compound, how does the activation read?
A: 0.28%

Q: For CCOc1cc(C2C(C(=O)OC)=CN(C3CCCC3)C=C2C(=O)OC)cc(Br)c1O, which activation is on record?
A: 2.25%

Q: How did the activation turn out when CCOc1ccc2nc(Nc3nc4ccc(NC(C)=O)cc4s3)sc2c1 was run?
A: 35.2% (active)

Q: With CCC(C)C(=O)Nc1cc([N+](=O)[O-])ccc1Cl (centres undefined) as the compound, how does the activation read?
A: -0.24%

Q: CCOc1ccc(NC(=O)COc2ccc(C(=O)NC3CCCc4ccccc43)cc2OC)cc1 (centres undefined) was tested. Which activation did it give?
A: -0.21%

Q: How did the activation turn out when CCCCOc1ccc(C(=O)NCC(=O)OCC(=O)N2CCN(S(=O)(=O)c3ccc(C)cc3C)CC2)cc1 was run?
A: 7.56% (active)

Q: Cc1csc(NC(=O)c2ccc(-c3ccc(Cl)cc3Cl)o2)n1 was tested. Which activation did it give?
A: 8.53% (active)

Q: For O=C(NN1C(=O)C2C3C=CC(C3)C2C1=O)c1ccco1 (centres undefined), which activation is on record?
A: -0.17%

Q: How did the activation turn out when CC(C)(C)OC(=O)c1c(N)n(CCCN2CCCC2=O)c2nc3ccccc3nc12 was run?
A: 3.75%

Q: Which activation does the source give for COc1ccc(-c2cc3ccc(OCc4nn[nH]n4)cc3oc2=O)cc1 here?
A: 0.01%

Q: Which activation does the source give for CCc1ccc(Oc2coc3cc(OC(=O)c4cc5ccccc5oc4=O)ccc3c2=O)cc1 here?
A: 0.76%

Q: With C=CCN(CC=C)S(=O)(=O)c1ccc(C(=O)Nc2sc3c(c2C(N)=O)CCCCC3)cc1 as the compound, how does the activation read?
A: -0.72%

Q: How did the activation turn out when OC(COCC1COc2ccccc2O1)CN1CCN(c2ccc(F)cc2)CC1 (centres undefined) was run?
A: -0.37%

Q: Which activation does the source give for Cc1ccsc1C(C(=O)NC1CCCCC1)N(C(=O)Cc1cccs1)C1CC1 (centres undefined) here?
A: 0.48%

Q: With CC/C(C)=N/Nc1nc2sc3c(c2c(=O)[nH]1)CC(C)(C)OC3 as the compound, how does the activation read?
A: 25.2% (active)

Q: Which activation does the source give for C=CCn1c(P(C)(=O)O)nc2ccccc21 here?
A: -0.16%

Q: How did the activation turn out when O=C(/C=C/c1ccc(Cl)cc1)N1CCN(c2ccccc2[N+](=O)[O-])CC1 was run?
A: -1.19%

Q: With CC1(C)CC(=O)C=C(NCCCN2CCCC2=O)C1 as the compound, how does the activation read?
A: -3.74%

Q: How did the activation turn out when CCC(=O)Nc1c(S(=O)(=O)c2ccccc2)c2nc3ccccc3nc2n1Cc1ccccc1 was run?
A: 2.15%

Q: CCOC(=O)c1c(C)c(C(=O)NCCc2ccc(S(N)(=O)=O)cc2)c(C)n1CC was tested. Which activation did it give?
A: -2.14%

Q: With CSc1nc(-c2ccccc2)nc(C(Cl)Cl)n1 as the compound, how does the activation read?
A: 8.01% (active)

Q: How did the activation turn out when Cn1c(=N)n(CC(O)c2ccccc2)c2ccccc21 (centres undefined) was run?
A: -3.54%

Q: Which activation does the source give for Cc1c(C(=O)c2cccc([N+](=O)[O-])c2)c2ccccn2c1CCC#N here?
A: 0.65%

Q: With COc1cccc(/C=N/NC(=O)CNC(=O)c2ccc(S(=O)(=O)N3CCOCC3)cc2)c1OC as the compound, how does the activation read?
A: -1.42%

Q: For COC(=O)c1ccc(NC(=O)Nc2ccc(C)cc2)cc1, which activation is on record?
A: -1.78%

Q: For COc1ccc(S(=O)(=O)NC(C)C(=O)Nc2cccc([N+](=O)[O-])c2)cc1 (centres undefined), which activation is on record?
A: -0.92%

Q: For Cc1cnc(NC(=O)CSc2nnc(-c3ccc(Cl)cc3Cl)n2N)s1, which activation is on record?
A: -1.9%

Q: How did the activation turn out when CC1(C)CC(=O)C=C(NCCCNC2CCCCC2)C1 was run?
A: -0.48%

Q: How did the activation turn out when NNC(=O)c1ccc(Cl)cc1Cl was run?
A: 0.25%

Q: For COc1cccc(C(=O)c2cc3ccc(O)cc3oc2=O)c1, which activation is on record?
A: 2.29%

Q: For Cn1c(=O)c2c(nc(N3CCCCCC3)n2CC(=O)c2ccc(Br)cc2)n(C)c1=O, which activation is on record?
A: -0.03%

Q: With O=S(=O)(c1ccc(F)cc1)N1CCN(C(=S)NC2CCCC2)CC1 as the compound, how does the activation read?
A: -1.23%

Q: Which activation does the source give for CNC(=S)NNC(=O)c1sccc1OCc1ccccc1 here?
A: -1.56%

Q: With COc1ccc2nc(Nc3nc4ccc(NC(C)=O)cc4s3)sc2c1 as the compound, how does the activation read?
A: 2.62%

Q: How did the activation turn out when COC(=O)CNC(=O)c1ccccc1[N+](=O)[O-] was run?
A: -2.69%

Q: Which activation does the source give for O=C(COC(=O)Cn1cnc2ccccc2c1=O)NCC12CC3CC(CC(C3)C1)C2 here?
A: -1.72%

Q: COc1ccc(Nc2cc(C)nc(-n3nc(C)cc3C)n2)cc1 was tested. Which activation did it give?
A: 0.3%

Q: C=C(C)c1cccc(C(C)(C)NC(=O)NC2CCCC2)c1 was tested. Which activation did it give?
A: -1.16%

Q: CCNS(=O)(=O)c1ccc(NC(=O)c2cncc(Br)c2)cc1 was tested. Which activation did it give?
A: -1.39%

Q: Which activation does the source give for CCCCOc1ccc(C(=O)NCc2ccco2)cc1 here?
A: -1.35%

Q: Which activation does the source give for COc1ccc(C(=O)CN2C(=O)NC(C)(c3ccc(C)cc3)C2=O)cc1OC (centres undefined) here?
A: 10.3% (active)

Q: For COc1ccccc1C1CC(=O)n2c(nc(-c3ccccc3)c2-c2ccccc2)S1 (centres undefined), which activation is on record?
A: -1.18%

Q: For CCCCCOc1ccc(CSC2=NCCN2)cc1[N+](=O)[O-], which activation is on record?
A: 0.31%

Q: How did the activation turn out when CCC(C)NC(=O)c1c(N)n(/N=C/c2cccs2)c2nc3ccccc3nc12 (centres undefined) was run?
A: -0.44%

Q: CCCOc1ccc(C(=O)C(CCC(CNCC)C(=O)c2ccc(OCCC)cc2)CNCC)cc1 (centres undefined) was tested. Which activation did it give?
A: 24.7% (active)

Q: For Cc1sc2nc(COC(=O)C(NC(=O)c3ccc(Cl)cc3Cl)C(C)C)[nH]c(=O)c2c1C (centres undefined), which activation is on record?
A: -1.47%

Q: For CCOc1ccc2nc(NC(=O)c3cc([N+](=O)[O-])ccc3N3CCOCC3)sc2c1, which activation is on record?
A: -0.53%

Q: With CCOC(=O)Cc1csc(NC(=O)C(C)(C)C)n1 as the compound, how does the activation read?
A: 6.79% (active)

Q: Which activation does the source give for O=C(Nc1cccc(Cl)c1)Nc1ccccc1NS(=O)(=O)c1cccs1 here?
A: -0.87%

Q: With CC(Oc1ccccc1)C(=O)Nc1oc(-c2ccco2)c(-c2ccco2)c1C#N (centres undefined) as the compound, how does the activation read?
A: -0.85%

Q: COC(=O)c1ccc(NC(=O)C(C)N2C(=O)c3ccccc3C2=O)cc1 (centres undefined) was tested. Which activation did it give?
A: 8.37% (active)

Q: For C=CCN(CC=C)S(=O)(=O)c1ccc(C(=O)Nc2nc3c(s2)CCc2ccccc2-3)cc1, which activation is on record?
A: 9.18% (active)

Q: COc1cc(/C=N\NC(=O)c2nonc2N)c(OC)cc1Br was tested. Which activation did it give?
A: -0.75%

Q: With Cc1ccc(C)c(N2CCN(S(=O)(=O)c3ccc4c(c3)oc(=O)n4C)CC2)c1 as the compound, how does the activation read?
A: -1.17%

Q: O=C(Nc1cccc(NC(=O)N2CCN(c3ccccc3)CC2)c1)N1CCN(c2ccccc2)CC1 was tested. Which activation did it give?
A: -2.65%
